Screens deposited in PubChem BioAssay by National Center for Advancing Translational Sciences (NCATS).
The list is not random: actives were taken first. Their share in the collection is about 2.6%.
Cruzain inh noDet: blocks cruzain activity in detergent-free assay | P25779 | purified cruzain, Z-FR-AMC fluorescence, no detergent | Potency, µM, most hits filed as inhibitors | hit rate 2.3% among 200,000; note: nearly all actives have a fitted effect of over 40% in size
Target sequence (P25779 123-467 limits assumed): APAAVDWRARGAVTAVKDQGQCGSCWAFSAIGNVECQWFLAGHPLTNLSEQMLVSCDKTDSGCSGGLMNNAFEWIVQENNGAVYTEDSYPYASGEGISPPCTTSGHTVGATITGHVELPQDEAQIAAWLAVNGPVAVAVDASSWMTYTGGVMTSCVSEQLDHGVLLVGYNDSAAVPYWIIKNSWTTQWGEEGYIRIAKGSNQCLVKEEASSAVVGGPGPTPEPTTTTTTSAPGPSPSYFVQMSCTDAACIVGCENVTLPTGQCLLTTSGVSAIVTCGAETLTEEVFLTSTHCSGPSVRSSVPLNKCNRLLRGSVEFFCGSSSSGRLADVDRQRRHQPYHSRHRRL
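Detergent-free condition (0.00005% Triton X-100) in acetate buffer pH 5.5 with DTT. 1.5 nM enzyme and compound were pre-mixed 15 min, then 2 uM Z-FR-AMC substrate added; reaction progress from fluorescence change between first and third reads (60 s).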
Cruzain Triton: blocks cruzain activity in presence of Triton detergent | Potency, µM, most hits filed as inhibitors | P25779 | hit rate 0.43% among 200,000 | AID 1478 | purified cruzain, Z-FR-AMC fluorescence, 0.01% Triton; note: nearly all actives have a fitted effect of over 40% in size
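Cysteine protease activity tested under reducing, mildly acidic conditions (100 mM sodium acetate pH 5.5, 5 mM DTT) plus 0.01% Triton X-100. Cruzain 1.5 nM; substrate Z-FR-AMC 2 uM; 15 min compound preincubation at room temperature.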
Large screens that a line does not name were inactive. Calls come from the whole dose curve; as a rule, active = well fitted curve in the direction sought with a large enough effect; inconclusive = small, poorly fitted or top-dose-only effect, or another doubt; inactive = no such curve, though single readings can be large; an effect the other way counts as inactive or inconclusive.

O=S(=O)(Nc1nc2ccccc2nc1N1CCN(c2ccccc2)CC1)c1ccc(F)cc1	Cruzain inh noDet 32µM
COC(=O)c1scc(-c2ccc(C)cc2)c1S(=O)(=O)N1CCN(c2ccccc2F)CC1	none
CCc1ccc(NCc2cc3cc4c(cc3n(CC(=O)Nc3ccccc3Cl)c2=O)OCO4)cc1	none
COc1ccc(CNc2nc(-c3ccoc3)nc3ccccc23)c(OC)c1	Cruzain inh noDet 15.8µM
COc1ccc(NS(=O)(=O)c2cccc(-c3nnc4n3CCCCC4)c2)cc1	none
CCOc1ccc(-n2c(SCC(=O)Nc3ccc(CC)cc3)nc3c(oc4ccccc43)c2=O)cc1	none
Nc1ccc(-c2nc3c(Cl)c(N)ccc3[nH]2)cc1	Cruzain inh noDet 31.6µM, Cruzain Triton inconclusive
O=C(Nc1cccc(Cl)c1N1CCCC1)c1cccc(-c2cc3ccccc3oc2=O)c1	Cruzain inh noDet 10µM
Cc1cc(NS(=O)(=O)c2ccc(Nc3nc(-c4sc(NC(=O)c5ccccc5)nc4C)cs3)cc2)no1	Cruzain inh noDet 6.3µM
COc1cccc(C(=O)N/N=C/c2ccc(Oc3ccc([N+](=O)[O-])cn3)c(OC)c2)c1	none
Cc1ccc(NC(=O)Cn2c(=O)c(C(F)(F)F)nc3ccccc32)c(C)c1	none
Nc1ccc(-c2nc3ccc([N+](=O)[O-])cc3[nH]2)cc1	none
O=S(=O)(c1ccccc1)c1nnn2c1nc(N1CCN(c3ccccc3)CC1)c1cc(Cl)ccc12	none
COc1ccc(NC(=O)c2c(NCc3ccc(N(C)C)cc3)sc3c2CCC3)cc1	none
COc1ccc(Nc2oc(COc3ccccc3F)nc2C#N)cc1	Cruzain inh noDet 25.1µM
CCc1ccccc1Nc1nn2c(=O)c3ccc(C(=O)NC4CCC(C)CC4)cc3nc2s1 (stereo not drawn)	none
COc1cccc(/C=N/NC(=O)c2cc(-c3cccn3C)n[nH]2)c1	Cruzain inh noDet 25.1µM
N#Cc1c(/N=C/c2cc3ccccc3s2)sc2c1CCC2	Cruzain inh noDet 12.6µM
CCOC(=O)c1c(-c2ccccc2)oc2ccc(OCc3cccc(Br)c3)cc12	Cruzain inh noDet 10µM
Cc1cccc(CSc2nc3sc(C)c(C)c3c(=O)n2Cc2ccco2)c1	Cruzain inh noDet inconclusive
Cc1ccc(Cn2ccc(NC(=O)c3cc(-c4ccc(Cl)cc4)on3)n2)cc1	none
Clc1ccc2nc(-c3ccccc3)[nH]c2c1	none
N#C/C(=C\c1ccc(-c2cccc(Cl)c2)o1)C(=O)Nc1cccc2cccnc12	Cruzain inh noDet 3.16µM
Cc1cccc(CSc2nc3ccncc3n2CC(=O)Nc2ccc(C)c(C)c2)c1	none
Cc1nc(SCC(=O)Nc2ccccc2Cl)cc(-c2ccccc2)n1	none
O=C(CSc1nc2c([nH]c3ccccc32)c(=O)n1-c1ccc(F)cc1)NCc1ccc(F)cc1	none
O=S(=O)(c1ccccc1)c1nc(-c2cccs2)oc1SCc1ccccc1F	none
Cc1ccccc1Nc1nc(Nc2ccccc2C)nc(SC2=NCCS2)n1	Cruzain inh noDet inconclusive
O=C(O)CS(=O)(=O)C(c1ccccc1)c1ccccc1	none
N#C/C(=C\c1ccc(OC(=O)c2ccc(Cl)s2)cc1)c1nc2ccccc2[nH]1	Cruzain inh noDet 3.98µM
Cc1cc(=O)n2c(C(=O)Nc3ccc(C)c(Cl)c3)c(C(=O)Nc3ccccc3)sc2n1	none
CCOc1cc(/C=C(/C#N)c2nc3ccccc3[nH]2)ccc1Oc1ccc([N+](=O)[O-])cn1	none
COc1ccc2c(c1)c(=O)c(S(=O)(=O)c1ccc(F)cc1)cn2Cc1ccccc1Cl	none
COc1ccccc1CNC(=O)c1ccc2c(c1)N(Cc1cccc(Cl)c1)C(=O)c1ccccc1S2(=O)=O	Cruzain inh noDet inconclusive
Cc1ccc(OCC(=O)Nc2ccc3nc(SCC(=O)N4CCCC4)sc3c2)cc1C	none
COc1cc(C(=O)Nc2ccc3oc(-c4ccccc4)nc3c2)cc(OC)c1OC	Cruzain inh noDet inconclusive
Cc1ccc(Cl)cc1NC(=O)c1sc(-n2nc(C)c(Cc3ccc4c(c3)OCO4)c2C)nc1C	none
Cc1cccc(N(C)S(=O)(=O)c2nnc(NC(=O)C3CCCCC3)s2)c1	none
COCCNC(=O)c1nn(-c2ccc(C)cc2)c(=O)n(C)c1=O	none
O=C(Nc1ccc(N2CCCC2)cc1)c1cccc(-c2cc3ccccc3oc2=O)c1	Cruzain inh noDet 3.98µM
COC(=O)c1c(NC(=O)CN2C(=O)NC3(CCc4ccccc4C3)C2=O)sc2c1CCCCC2 (stereo not drawn)	Cruzain inh noDet 13µM
CCc1nc2ccccc2n2c(-c3ccccc3)c3c(=O)n(C)c(=O)n(C)c3c12	none
O=C1N/C(=C/c2ccco2)C(=O)N1Cc1ccccc1F	none
O=C(CCS(=O)(=O)c1cccs1)Nc1ccc(C(=O)Nc2cccc(Cl)c2)cc1	none
